# Most compounds without a hit are left out; they make up all but 1.1% or so of the library.
# IDE cell inh = inhibitors of human insulin-degrading enzyme in cells. P14735. HEK cells, FAbetaB cleavage, fluorescence polarization. inhibition, % at 5.59 µM. 0.41% of 320,000 active;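 active means percent inhibition above the average of all tested compounds plus 3 SD, set per screening campaign, cut at about 16% in these data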;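 further: IDE supplied by intact live HEK cells; FP after avidin binding of uncleaved biotin substrate so inhibition keeps polarization high; 0% = DMSO wells and 100% = 60 µM reference IDE inhibitor Ii1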
# IDE cell activ = IDE (human) activation, cell-based. P14735. HEK cells, FAbeta-B cleavage, fluorescence polarization; 0% vehicle, 100% cell-free pure enzyme wells. activation, % at 5.96 µM. 0.073% of 340,000 active;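 active means activation above the mean of all tested compounds plus 3 SD, set per screening campaign, cut at about 17% in these data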
# LANA-H2A inh = blocks KSHV LANA binding to histone H2A/H2B | 0.6% of 320,000 active | inhibition, % (test concentration not listed) | cell-free LANA-H2A/H2B peptide, fluorescence polarization | Q9QR71; in the data active means inhibition mostly above about 10%, no sharp cut-off; inactive means mostly below about 6.7%
# HDAC3 inh = human HDAC3 inhibition; O15379; inhibition, % at 8.3 µM; recombinant HDAC3, fluorogenic peptide/trypsin coupled, fluorescence; 0.15% of 320,000 active; in the data active means inhibition above about 26%, passing the limit was not always enough
# Target sequence (O15379 whole entry, looked up): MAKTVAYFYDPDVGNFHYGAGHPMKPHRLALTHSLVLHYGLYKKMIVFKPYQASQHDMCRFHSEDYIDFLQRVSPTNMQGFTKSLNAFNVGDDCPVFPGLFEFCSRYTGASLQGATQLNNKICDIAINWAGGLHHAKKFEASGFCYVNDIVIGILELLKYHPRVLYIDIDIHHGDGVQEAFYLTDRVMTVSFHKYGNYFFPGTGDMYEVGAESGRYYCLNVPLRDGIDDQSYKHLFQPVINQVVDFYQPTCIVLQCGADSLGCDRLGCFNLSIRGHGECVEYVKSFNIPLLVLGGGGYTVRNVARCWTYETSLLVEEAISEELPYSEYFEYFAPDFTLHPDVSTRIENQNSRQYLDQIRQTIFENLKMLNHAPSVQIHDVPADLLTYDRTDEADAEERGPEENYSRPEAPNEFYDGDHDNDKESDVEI
# Starred values were filed as active, the others as inactive; ? = inconclusive; . = no result given; + = active, no number; ! = not confirmed by another sample.
SMILES,IDE cell inh,IDE cell activ,LANA-H2A inh,HDAC3 inh
Cc1cc(C)c(C(=O)CSC2=NC(N)=C(C#N)C3(CCCCC3)C2C(N)=O)cc1C (stereo not drawn),2,-3,-3,-1
N#Cc1c(NC(=S)NC(=O)c2ccccc2)sc2c1CCCC2,10,-7,-7,-7
COc1ccccc1NS(=O)(=O)c1cccc(NC(=O)C2CC2)c1,-5,21*,-1,-1
CCc1cc(=O)oc2cc(OCC(=O)N3CCC(C(N)=O)CC3)ccc12,3,1,3,-9
Cc1cc(C)c(NC(=O)C2CCCN2C)c(C)c1 (stereo not drawn),1,1,3,-9
O=C(NC1CCCCCC1)C(=S)NCc1ccccc1,2,-4,0,4
CC(=O)C1=C(O)C(=O)N(c2ccc(C(=O)O)cc2)C1c1ccc([N+](=O)[O-])cc1 (stereo not drawn),1,5,13*,1
COCC(=O)N1CCC(Oc2ccc(C(=O)N(C)CCCC3CCCC3)cc2)CC1,2,2,16*,3
Cc1ccc(S(=O)(=O)/N=c2\ccc(Cl)cn2C(F)F)cc1,5,3,17*,7
O=C(Nc1cc([N+](=O)[O-])ccc1F)C1CC1,-9,6,29*,1
c1ccc2c(-c3cncc4ccccc34)cncc2c1,5,-1,5,0
O=C(CNC(=O)N1CC(=O)Nc2ccccc21)NCCc1ccc(Cl)cc1,3,-4,17*,3
O=C(c1cc([N+](=O)[O-])cc([N+](=O)[O-])c1)N(Cc1nnc(-c2ccccc2Cl)o1)C1CC1,1,2,3,-3
CCCN1CCC(NC23CC4CC(CC(C4)C2)C3)CC1,1,.,-2,-10
O=C(Nc1ccc(Cl)cc1)NC1CCCC1Cc1ccco1 (stereo not drawn),8,2,17*,-1
COc1ccc(C(C(=O)NCCC(C)C)N(CCO)C(=O)c2snc(C(N)=O)c2N)cc1 (stereo not drawn),8,-1,23*,4
COC(=O)c1sccc1Oc1ccc(Cl)cc1N1C(=O)CCC1=O,3,-6,-7,-3
CC(=O)Oc1oc(-c2ccccc2)nc1/C=N/c1ccccn1,-6,-1,8,84*
CC(C)NC[C@H](O)COc1ccc(CC(N)=O)cc1,3,5,5,-2
COc1ccc(OCC(=O)Nc2ccc(S(=O)(=O)N3CCOCC3)cc2)cc1,-3,2,28*,2
CCOc1ccccc1NC(=O)COC(=O)C12CC3CC(CC(O)(C3)C1)C2,.,0,.,.
COc1ccc(NC(C)=O)cc1NC(=O)CSc1nnc(C2CCCCC2)n1N,0,3,-6,-1
COc1ccccc1C(=O)NCCC(=O)NCC1COc2ccccc2O1 (stereo not drawn),-3,2,23*,3
O=S(=O)(N/N=C1\CCCc2ccccc21)c1ccccc1,-2,-1,14*,6
COc1ccc(CCNC(=O)c2ccc(CS(=O)(=O)c3ccc(Cl)cc3)o2)cc1OC,0,-2,27*,1
SMILES,IDE cell inh,IDE cell activ,LANA-H2A inh,HDAC3 inh
CC(C)c1cc(C(=O)Nc2cc(Cl)ccc2O)no1,7,7,13*,12
Cc1oc(-c2ccccc2F)nc1CS(=O)(=O)CC(=O)NCCCN1CC(C)CC(C)C1 (stereo not drawn),-2,5,-1,?
COc1ccc(C)cc1NC(=O)c1cccc(-c2ccc(OC(C)=O)cc2)c1,-1,3,2,14
COc1ccc(N2CCN(C(=O)COC(=O)/C=C/c3ccc(C(F)(F)F)cc3)CC2)cc1,2,1,4,0
C=COCCNC(=O)C(=O)NC(C)C,6,-6,17*,-5
CCOc1cc(/C=C2\N=C(C)OC2=O)cc(Cl)c1OCC(=O)OC,4,4,0,48*
O=C(C1=C[C@H](C2CCCCC2)C[C@H](OCc2ccc(CO)cc2)O1)N1CCN(Cc2ccccc2)CC1,7,0,-8,15
CC(=O)Nc1ccc(OC(=O)c2ccco2)cc1,-3,0,2,6
CC(C)CCCCCCNC(=S)Nc1ccc(S(=O)(=O)N2CCOCC2)cc1,-1,3,-2,29*
Cc1nc(SCC(=O)N(CC(C)C)C2CCS(=O)(=O)C2)c(C#N)c(C)c1C (stereo not drawn),.,-2,.,.
COC(=O)C1=C(C)N(Cc2ccccc2)C(=NCc2cccc(C(F)(F)F)c2)N[C@H]1c1cccc(C(F)(F)F)c1,5,29*,0,18
O=c1[nH]c2c(s1)C=Nc1ccccc1N2,1,2,38*,.
CCN(CC)c1ccc2cc(S(=O)(=O)c3ccc(Cl)cc3)c(=O)oc2c1,6,-18,39*,-3
Cc1cccc(C)c1NC(=O)C1CCCCN1C (stereo not drawn),1,2,25*!,-2
CCCCC(CC)COC(=O)CCCCC(=O)OCC(CC)CCCC (stereo not drawn),5,0,46*,-1
CCOc1ccc(C(=O)NC(C)C2COc3ccccc3O2)cc1 (stereo not drawn),1,6,36*,2
NC(=O)C1CCN(C(=O)c2ccc(NS(=O)(=O)c3ccc(Br)s3)cc2)CC1,.,6,.,.
Cc1cccc(C(=O)N2CCCC(N3CCN(c4ccccc4)CC3)C2)n1 (stereo not drawn),-1,5,4,3
CCOC(=O)NC(=O)/C(C#N)=C/c1ccc(N(C)C)cc1,2,.,-7,10
COc1ccccc1N1CCN(C(=O)c2cc3ccccc3[nH]2)CC1,9,3,-5,3
COC(=O)c1cn(CC(=O)Nc2ccc(F)cc2)c2ccccc12,0,0,12*,-1
Cc1cc(NC(=O)c2cc(-c3ccco3)on2)nn1Cc1ccc(Cl)cc1,10,4,15*,-3
O=C(Cn1sc2ccccc2c1=O)NC12CC3CC(CC(C3)C1)C2,58*,-37,0,10
N#CC(=C=[N-])/C=C(\C(=O)c1ccccc1)[n+]1ccccc1,1,5,21*,3
Cn1cccc1/C=N/NC(=O)c1cccs1,-8,8,0,-1
SMILES,IDE cell inh,IDE cell activ,LANA-H2A inh,HDAC3 inh
COc1ccc(C=O)c(OC)c1,8,0,12*,-1
COc1cccc(CNc2ccc3c(c2)ncn3C(C)C)c1OC,-10,20*,-1,?
Cc1ccccc1CS(=O)(=O)Cc1ccc(C(=O)NCCc2ccccc2)o1,-1,-2,15*,1
NS(=O)(=O)c1ccc(CCNC(=O)C2CCC(Cn3c(=S)[nH]c4ccccc4c3=O)CC2)cc1 (stereo not drawn),0,6,2,-1
C[C@H](NC(=O)C1CC(=O)N(c2ccc3c(c2)OCCO3)C1)C(=O)N1CCCCC1 (stereo partly drawn),4,4,16*,-1
CCn1ncc(Br)c1C(=O)Nc1ccc2c(c1)OCCO2,3,1,-1,-3
CCCN1CCN(S(=O)(=O)c2c(C)[nH]c(C)c2C(=O)N2CCCCC2)CC1,-6,6,-2,2
